Measurements as given in ChEMBL document CHEMBL2218924, “A broad activity screen in support of a chemogenomic map for kinase signalling research and drug discovery” (Biochem J, 2013).

Legend:
[1] = molecular target: T1, Testis-specific serine/threonine-protein kinase 1 (Homo sapiens) (UniProt Q9BXA7); details: at 1 µM
T1 sequence (whole entry): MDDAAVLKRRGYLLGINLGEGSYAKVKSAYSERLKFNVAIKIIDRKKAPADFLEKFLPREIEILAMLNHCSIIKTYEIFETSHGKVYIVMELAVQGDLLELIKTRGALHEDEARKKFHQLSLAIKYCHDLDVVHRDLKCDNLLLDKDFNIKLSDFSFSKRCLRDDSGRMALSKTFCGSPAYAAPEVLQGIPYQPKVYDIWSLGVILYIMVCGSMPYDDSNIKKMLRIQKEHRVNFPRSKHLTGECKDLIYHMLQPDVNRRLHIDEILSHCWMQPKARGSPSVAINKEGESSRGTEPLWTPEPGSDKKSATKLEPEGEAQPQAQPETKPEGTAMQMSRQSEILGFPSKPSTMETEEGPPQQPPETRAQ

[2] = molecular target: T1, Testis-specific serine/threonine-protein kinase 1 (Homo sapiens); details: at 10 µM
[3] = molecular target: T2, Testis-specific serine/threonine-protein kinase 2 (Homo sapiens) (UniProt Q96PF2); details: at 10 µM
T2 sequence (whole entry): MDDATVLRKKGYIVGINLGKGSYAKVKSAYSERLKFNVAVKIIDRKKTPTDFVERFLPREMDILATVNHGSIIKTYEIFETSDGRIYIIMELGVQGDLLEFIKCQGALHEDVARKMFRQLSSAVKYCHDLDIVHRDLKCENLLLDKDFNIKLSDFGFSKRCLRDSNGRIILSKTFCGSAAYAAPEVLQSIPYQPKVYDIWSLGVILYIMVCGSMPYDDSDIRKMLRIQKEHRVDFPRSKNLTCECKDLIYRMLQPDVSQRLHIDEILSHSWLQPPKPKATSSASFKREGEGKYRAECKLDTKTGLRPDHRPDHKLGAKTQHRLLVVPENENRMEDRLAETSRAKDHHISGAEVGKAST

[4] = molecular target: T3, Tyrosine-protein kinase Tec (Homo sapiens) (UniProt P42680); details: at 1 µM
T3 sequence (whole entry): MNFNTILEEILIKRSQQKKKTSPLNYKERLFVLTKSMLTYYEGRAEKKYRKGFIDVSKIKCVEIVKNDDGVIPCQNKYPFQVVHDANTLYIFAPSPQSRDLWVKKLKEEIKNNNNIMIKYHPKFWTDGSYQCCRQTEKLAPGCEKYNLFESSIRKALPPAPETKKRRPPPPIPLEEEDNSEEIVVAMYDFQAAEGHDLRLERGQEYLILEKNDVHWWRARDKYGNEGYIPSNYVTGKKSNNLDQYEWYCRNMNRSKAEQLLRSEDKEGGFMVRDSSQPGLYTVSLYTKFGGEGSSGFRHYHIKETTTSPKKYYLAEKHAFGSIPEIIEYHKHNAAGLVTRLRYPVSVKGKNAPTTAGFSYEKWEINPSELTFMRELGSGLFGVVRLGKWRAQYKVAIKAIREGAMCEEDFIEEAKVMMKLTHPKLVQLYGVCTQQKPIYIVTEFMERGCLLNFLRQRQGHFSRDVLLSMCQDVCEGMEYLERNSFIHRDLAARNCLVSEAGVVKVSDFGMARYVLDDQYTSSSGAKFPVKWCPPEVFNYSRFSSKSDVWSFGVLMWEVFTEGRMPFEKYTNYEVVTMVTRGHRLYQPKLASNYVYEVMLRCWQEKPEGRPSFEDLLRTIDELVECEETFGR

[5] = molecular target: T3, Tyrosine-protein kinase Tec (Homo sapiens); details: at 10 µM
[6] = molecular target: Angiopoietin-1 receptor (Homo sapiens) (UniProt Q02763); details: at 1 µM
Angiopoietin-1 receptor (Homo sapiens), sequence (Q02763 whole entry): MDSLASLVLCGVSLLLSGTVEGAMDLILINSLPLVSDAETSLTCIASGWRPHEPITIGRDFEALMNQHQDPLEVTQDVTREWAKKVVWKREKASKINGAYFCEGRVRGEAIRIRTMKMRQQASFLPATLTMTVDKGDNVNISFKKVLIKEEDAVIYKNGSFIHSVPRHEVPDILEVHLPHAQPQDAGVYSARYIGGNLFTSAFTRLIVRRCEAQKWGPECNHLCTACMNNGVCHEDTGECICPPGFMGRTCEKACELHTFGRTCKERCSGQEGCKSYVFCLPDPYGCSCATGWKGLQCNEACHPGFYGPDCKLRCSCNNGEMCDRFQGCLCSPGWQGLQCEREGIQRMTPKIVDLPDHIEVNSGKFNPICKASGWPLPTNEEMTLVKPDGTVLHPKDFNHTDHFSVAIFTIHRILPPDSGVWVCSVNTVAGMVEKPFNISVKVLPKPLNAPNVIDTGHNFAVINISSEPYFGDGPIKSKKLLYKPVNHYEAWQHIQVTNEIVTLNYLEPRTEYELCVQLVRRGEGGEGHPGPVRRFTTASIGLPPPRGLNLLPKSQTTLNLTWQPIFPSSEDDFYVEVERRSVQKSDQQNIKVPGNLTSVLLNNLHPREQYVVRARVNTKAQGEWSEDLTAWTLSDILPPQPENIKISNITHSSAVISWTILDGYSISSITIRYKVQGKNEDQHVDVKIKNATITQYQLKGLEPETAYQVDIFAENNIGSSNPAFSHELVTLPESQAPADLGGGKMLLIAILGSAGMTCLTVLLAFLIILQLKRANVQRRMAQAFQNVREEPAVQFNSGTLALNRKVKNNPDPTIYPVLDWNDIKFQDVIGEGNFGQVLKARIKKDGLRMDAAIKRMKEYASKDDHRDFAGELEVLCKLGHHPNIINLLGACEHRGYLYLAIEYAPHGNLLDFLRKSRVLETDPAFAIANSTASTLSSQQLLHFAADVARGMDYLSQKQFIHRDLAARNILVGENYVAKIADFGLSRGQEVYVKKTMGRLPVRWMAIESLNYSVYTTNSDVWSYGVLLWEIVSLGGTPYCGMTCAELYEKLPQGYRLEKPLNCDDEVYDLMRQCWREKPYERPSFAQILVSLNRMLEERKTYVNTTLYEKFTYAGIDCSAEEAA

[7] = molecular target: Angiopoietin-1 receptor (Homo sapiens) (UniProt Q02763); details: at 10 µM
[8] = molecular target: High affinity nerve growth factor receptor (Homo sapiens) (UniProt P04629); details: at 1 µM
High affinity nerve growth factor receptor (Homo sapiens), sequence (P04629 33-796 limits assumed): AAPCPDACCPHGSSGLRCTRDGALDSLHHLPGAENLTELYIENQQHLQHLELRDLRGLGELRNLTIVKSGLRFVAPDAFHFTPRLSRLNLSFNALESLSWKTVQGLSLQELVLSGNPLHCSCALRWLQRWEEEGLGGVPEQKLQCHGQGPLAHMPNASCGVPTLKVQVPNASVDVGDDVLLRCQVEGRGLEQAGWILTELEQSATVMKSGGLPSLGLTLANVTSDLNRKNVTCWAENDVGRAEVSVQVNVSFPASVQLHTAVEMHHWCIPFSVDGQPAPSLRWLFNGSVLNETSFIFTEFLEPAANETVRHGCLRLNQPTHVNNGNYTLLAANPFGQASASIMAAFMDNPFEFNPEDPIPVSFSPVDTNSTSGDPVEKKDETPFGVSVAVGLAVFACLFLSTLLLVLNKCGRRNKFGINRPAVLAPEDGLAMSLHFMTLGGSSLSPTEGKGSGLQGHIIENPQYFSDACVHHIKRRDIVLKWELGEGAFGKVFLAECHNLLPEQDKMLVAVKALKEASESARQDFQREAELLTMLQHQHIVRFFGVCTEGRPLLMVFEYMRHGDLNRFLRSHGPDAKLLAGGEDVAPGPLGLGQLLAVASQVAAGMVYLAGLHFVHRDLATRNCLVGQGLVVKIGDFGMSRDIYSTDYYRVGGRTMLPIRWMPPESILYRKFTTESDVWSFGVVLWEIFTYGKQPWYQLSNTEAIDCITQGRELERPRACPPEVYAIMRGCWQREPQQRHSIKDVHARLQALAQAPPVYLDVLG

[9] = molecular target: High affinity nerve growth factor receptor (Homo sapiens) (UniProt P04629); details: at 10 µM
[10] = molecular target: BDNF/NT-3 growth factors receptor (Homo sapiens) (UniProt Q16620); details: at 1 µM
BDNF/NT-3 growth factors receptor (Homo sapiens), sequence (Q16620 32-822 limits assumed): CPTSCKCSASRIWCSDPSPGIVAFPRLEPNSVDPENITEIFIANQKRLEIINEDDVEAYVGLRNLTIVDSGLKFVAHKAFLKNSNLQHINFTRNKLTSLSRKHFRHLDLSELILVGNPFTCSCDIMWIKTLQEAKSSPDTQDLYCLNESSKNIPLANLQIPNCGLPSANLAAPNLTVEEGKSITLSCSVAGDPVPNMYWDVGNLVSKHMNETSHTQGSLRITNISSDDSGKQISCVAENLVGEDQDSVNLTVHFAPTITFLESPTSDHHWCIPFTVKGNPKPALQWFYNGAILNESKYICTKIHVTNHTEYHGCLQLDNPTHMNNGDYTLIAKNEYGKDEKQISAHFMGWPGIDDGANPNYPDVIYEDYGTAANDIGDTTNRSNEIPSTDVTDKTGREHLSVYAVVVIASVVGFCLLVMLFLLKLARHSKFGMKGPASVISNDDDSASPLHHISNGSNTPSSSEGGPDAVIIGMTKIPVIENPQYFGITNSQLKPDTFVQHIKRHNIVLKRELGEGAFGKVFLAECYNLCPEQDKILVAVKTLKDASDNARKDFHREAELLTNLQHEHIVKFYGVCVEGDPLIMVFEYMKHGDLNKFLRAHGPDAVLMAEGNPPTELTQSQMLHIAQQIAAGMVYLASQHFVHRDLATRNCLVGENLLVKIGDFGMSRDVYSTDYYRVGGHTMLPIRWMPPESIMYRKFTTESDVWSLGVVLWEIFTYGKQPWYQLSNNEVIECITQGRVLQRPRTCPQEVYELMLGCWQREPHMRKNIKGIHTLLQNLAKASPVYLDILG

| SMILES | residual activity [1] [%] | residual activity [2] [%] | residual activity [3] [%] | residual activity [4] [%] | residual activity [5] [%] | residual activity [6] [%] | residual activity [7] [%] | residual activity [8] [%] | residual activity [9] [%] | residual activity [10] [%] |
| --- | --- | --- | --- | --- | --- | --- | --- | --- | --- | --- |
| O=C1NC(=O)c2c1c1c3ccccc3[nH]c1c1[nH]c3cc(Br)ccc3c21 | 110 | 91 | 86 | 98 | 82 | 94 | 81 | 37 | 27 | 74 |
| N#Cc1cnc2cnc(NCc3cccnc3)cc2c1Nc1ccc(F)c(Cl)c1 | 0 | -1 | 14 | 90 | 65 | – | – | 101 | 88 | 3 |
| CO[C@H]1[C@@H](OC)C[C@H](C)[C@@H](OC)C2=CC(=O)C=C(NC(=O)/C(C)=C/C=C/[C@H](OC)[C@@H](OC(N)=O)/C(C)=C/[C@@H]1C)C2=O | 100 | 88 | 75 | 89 | 84 | 84 | 76 | 120 | 118 | 113 |
| CC(C)n1cnc2c(NCc3ccccc3)nc(NCCCO)nc21 | 90 | 89 | 81 | 90 | 89 | 104 | 87 | 93 | 94 | 88 |
| COc1cc2ncnc(Nc3ccc(NC(=O)c4ccccc4)cc3)c2cc1OC | 109 | 92 | 96 | 97 | 82 | – | 65 | 73 | 20 | 54 |
| CCOc1cc2ncnc(Nc3cccc(Br)c3)c2cc1OCC | 99 | 83 | 67 | 74 | 38 | 48 | 46 | 87 | 43 | 116 |
| COc1cccc(-c2cc(=O)c3ccccc3o2)c1N | 103 | 89 | 86 | 87 | 91 | 108 | 106 | 99 | 92 | 105 |
| O=C1Nc2ccc(Br)cc2/C1=C\c1cc2c([nH]1)CCCC2 | – | – | – | 105 | – | 110 | – | 19 | 20 | 48 |
| Oc1c2ccccc2c2c3c(cccc13)N=N2 | 75 | 49 | 86 | 89 | 57 | 95 | 63 | 10 | -1 | 32 |
| Cc1ccc(NC2=CC(=O)c3sc(C)nc3C2=O)cc1 | 92 | 98 | 86 | 85 | 93 | 100 | 99 | 89 | 88 | 102 |
| COc1ccc(S(=O)(=O)N(CCO)c2ccccc2CN(C)C/C=C/c2ccc(Cl)cc2)cc1 | 97 | 81 | 86 | 102 | 36 | 118 | 66 | 87 | 47 | 86 |
| COc1cc2ncnc(Nc3ccc(Oc4ccccc4)cc3)c2cc1OC | 95 | 93 | 111 | 40 | 10 | – | – | 135 | 82 | 102 |
| O=C(Nc1cccc(Nc2nccc(Nc3cccc(C(F)(F)F)c3)n2)c1)C1CC1 | 94 | 64 | 78 | 78 | 9 | 136 | 70 | 18 | 1 | 44 |
| CN(C)c1ccc(/C=C2\C(=O)Nc3ccccc32)cc1 | 104 | 101 | 97 | 87 | 68 | 83 | 70 | 10 | 3 | 46 |
| CCC(=O)Nc1ccc2ncnc(Nc3cccc(Br)c3)c2c1 | 93 | 90 | 102 | 86 | 90 | 81 | 70 | 97 | 96 | 77 |
| N#CC(C#N)=C(N)/C(C#N)=C/c1ccc(O)cc1 | 98 | 96 | – | 90 | 88 | 84 | 74 | 121 | 119 | 99 |
| O=C1Nc2ccccc2/C1=C1/Nc2ccccc2/C1=N\OCCC(O)CO (centres undefined) | 75 | 69 | – | 47 | 8 | – | – | -1 | 0 | -2 |
| Oc1n[nH]c2nnc(-c3c(-c4ccccc4)nn4ccccc34)cc12 | 82 | 93 | 83 | 85 | 66 | 97 | 93 | 83 | 70 | 98 |

| SMILES | residual activity [1] [%] | residual activity [2] [%] | residual activity [3] [%] | residual activity [4] [%] | residual activity [5] [%] | residual activity [6] [%] | residual activity [7] [%] | residual activity [8] [%] | residual activity [9] [%] | residual activity [10] [%] |
| --- | --- | --- | --- | --- | --- | --- | --- | --- | --- | --- |
| c1ccc2c(-c3ccncc3)c[nH]c2c1 | 94 | 89 | 95 | 103 | 85 | 77 | 88 | 91 | 55 | 134 |
| CCN(CC)C(=O)c1ccc(Nc2nc(OCC3CCCCC3)c3nc[nH]c3n2)cc1 | 14 | 2 | 14 | 24 | 2 | – | 8 | 8 | 0 | 36 |
| COc1cc2ncc(-c3ccccc3)nc2cc1OC | – | 92 | 84 | 96 | 63 | – | 80 | 39 | -1 | 54 |
| Cc1nc2cc3nc(-c4cccs4)cnc3cc2n1C | 102 | 85 | 93 | 83 | 101 | 81 | 61 | 72 | 27 | 69 |
| N#CCCc1ccc2c(c1)-c1[nH]c3ccc([N+](=O)[O-])cc3c1CC(=O)N2 | 39 | 21 | – | – | 29 | – | – | 54 | 23 | 71 |
| COc1ccc(C(=O)Nc2sc3c(c2C(N)=O)CCCC3)cc1OC | 94 | 75 | 85 | 89 | 86 | 79 | 59 | 58 | 76 | 70 |
| O=C1c2ccccc2-[n+]2ccc3c([nH]c4ccccc43)c21 | 90 | 89 | 86 | 77 | 74 | 90 | 78 | 83 | 47 | 89 |
| CCN(CC)CCCCN1c2ccccc2Oc2ccc(Cl)cc21 | 105 | 102 | 98 | 92 | 78 | 105 | 71 | 90 | 101 | 107 |
| Cn1cc(/C=C2\C(=O)Nc3ccc(S(N)(=O)=O)cc32)c2ccccc21 | 19 | 14 | 72 | 52 | 6 | 86 | 73 | 1 | 1 | 23 |
| CC(=O)O/N=C1\C(=C2\C(=O)Nc3cc(Br)ccc32)Nc2ccccc21 | 92 | 86 | 92 | 59 | 21 | 86 | 87 | 6 | 0 | 29 |
| Nc1ccc2ncnc(NCCc3ccc(Oc4ccccc4)cc3)c2c1 | 89 | 58 | 98 | 84 | 30 | 114 | 66 | 89 | 56 | 82 |
| Cc1cc(Nc2nc(-c3ccccc3)nc3ccccc23)n[nH]1 | 72 | 25 | 67 | 38 | 4 | 77 | 6 | -2 | -1 | 1 |
| Nc1cccc(-c2cc3c(Oc4cccc(O)c4)ncnc3[nH]2)c1 | 101 | 71 | 78 | 17 | 0 | 18 | 1 | 61 | 6 | 74 |
| Oc1ccc(-c2nc(-c3ccc(F)cc3)c(-c3ccncc3)[nH]2)cc1 | 112 | 83 | 113 | 87 | 55 | 109 | 49 | 107 | 83 | 99 |
| CC(=O)c1ccc(N2CCOCC2)cc1O | 98 | 94 | 104 | 104 | 91 | 79 | 83 | – | – | 84 |
| c1ccc(-c2n[nH]c3c2oc2ccccc23)cc1 | – | 82 | 96 | – | 76 | 83 | 58 | 32 | 2 | 45 |
| O=C1Nc2cc(Br)ccc2/C1=C1/Nc2ccccc2/C1=N\O | 86 | 90 | 62 | 15 | 13 | 67 | 79 | 0 | 0 | -1 |
| CN(C)CCCn1cc(C2=C(c3c[nH]c4ccccc34)C(=O)NC2=O)c2ccccc21 | 86 | 37 | – | 113 | 65 | 120 | 60 | 48 | 13 | 36 |
